# From PubChem BioAssay
# AMA1 RON2 block: disrupts binding of P. falciparum AMA1 to RON2. Potency, µM (doses to about 58.2 µM), inactives show at the highest dose activity change, negative = inhibition, actives largely listed as inhibitors. AID 720542. hit rate 0.2% among 360,000. AlphaScreen AMA1-biotinylated RON2 peptide binding;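 also: 0% = vehicle wells and -100% = peptide control; nearly all actives have a fitted effect of over 45% in size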
#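 AMA1 (3D7) with his tag at 25 nM final met compounds first, then biotinylated RON2 peptide at 25 nM; detection used donor plus acceptor beads, 10 µg/mL apiece, read by AlphaScreen after 30 min at room temperature.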
# Pf growth 48h: inhibits P. falciparum growth in the first generation, 48 h; P. falciparum luciferase growth in erythrocytes, 48 h; Potency, µM (series often up to 28.7 µM), for inactives: at the top dose activity change, negative = inhibition, usual class: inhibitors; hit rate 5.9% among 310,000; AID 504832
#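 Read-out is firefly luciferase luminescence from an integrated reporter in P. falciparum, so falling signal marks reduced parasite growth. Infected erythrocytes were at 2% hematocrit and 0.1% parasitemia (final) in Albumax-supplemented RPMI 1640.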
# Pf growth 96h: inhibits malaria parasite growth, 96 h; hit rate 6.9% among 320,000; Potency, µM (top dose mostly 28.7 µM), without a hit: at the top dose activity change, negative = inhibition, actives largely listed as inhibitors; P. falciparum luciferase reporter growth, 96 h
#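 P. falciparum expressing integrated firefly luciferase, in erythrocytes at 2% hematocrit, 0.05% parasitemia, incubated with compounds 96 h at 37 C, 5% CO2. Growth inhibition read as loss of luminescence; two-generation exposure targets delayed-death apicoplast inhibitors.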
# HCV inhibitor: inhibitors of hepatitis C virus infection. Huh7.5.1 HCVcc-Cre infection, luciferase reporter, 44 h. Potency, µM (doses to about 41.8 µM), without a hit: at the highest dose activity change, negative = inhibition, actives largely listed as inhibitors. hit rate 3.4% among 340,000. AID 651820
#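 After 44 h co-culture of compound, cells and HCVcc-Cre (~0.5 moi), substrate is added for 15 min at room temperature and luciferase measured over 15 sec. Cells were seeded at 1,000/well and pre-cultured 4 h.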
# * hit, by the source's call; u = inconclusive; x = not tested or not shown; [ ] = remark or other dose. In the library only some 11% were active in any assay of this set; here they are far more common. Calls follow the shape of the dose curve; as a rule, active = well fitted curve in the direction sought with a large enough effect; inconclusive = small, poorly fitted or top-dose-only effect, or another doubt; inactive = no such curve, though single readings can be large; an effect the other way counts as inactive or inconclusive. Unless noted, % is scaled to controls: 0 for no effect and ±100 for the full control effect; potency is read from the fitted curve at half-maximal effect.
SMILES,AMA1 RON2 block,Pf growth 48h,Pf growth 96h,HCV inhibitor
COc1ccc(C(O)C(CN2CCOCC2)c2ccccc2)cc1F (stereo unspecified),-4%,6.6µM*,u,0%
Cc1ccc(C(C#N)c2ccc3c(C(F)(F)F)cc(C(F)(F)F)nc3n2)cc1 (stereo unspecified),u,u,1.7µM*,10µM*
O=C(NNC(=O)c1ccncc1)Nc1cc(Cl)ccc1Cl,67%,x,x,0%
O=C(Cn1ncc2c3ccccc3n(Cc3ccccc3)c2c1=O)NCCCN1CCCC1=O,-2%,u,u,-3%
Cc1cccc(-c2nc(NCCCN3CCOCC3)c3ccccc3n2)c1,-6%,x,2.9µM*,u
COc1ccc(/C=N/NC(=O)c2ccoc2C)cc1CN1CCN(c2ccc(F)cc2)CC1,-3%,9.3µM*,u,u
Cc1cccc(NC(=O)Cn2nnc3ccccc32)c1,-2%,57%,u,17%
CCOC(=O)C(CCCOc1ccccc1C)C(=O)OCC,52%,-22%,9.3µM*,u
CN(C)CC(NC(=O)c1cccc(S(=O)(=O)Nc2ccc3c(c2)OCO3)c1)c1ccccc1 (stereo unspecified),1%,u,4.1µM*,-1%
Cc1ccc(O)c(-c2cc(-c3ccccc3C)[nH]n2)c1,53%,u,12%,11µM*
COc1ccc(OC)c(-c2nn(-c3ccccc3)cc2C(=O)N2CCc3ccccc3C2)c1,-19%,10µM*,u,u
COc1c(C)cc(C(=O)C2CCCN(Cc3ccccn3)C2)cc1C (stereo unspecified),3%,2.1µM*,109%,-2%
COC(=O)C1=C(c2cccc(OCc3ccccc3)c2)C[C@@H]2CC[C@H]1N2C(=O)NCc1ccc(Cl)cc1,-2%,8.3µM*,u,u
Cc1nn(Cc2ccccc2)c2c1C(c1ccncc1)C(C#N)=C(N)O2 (stereo unspecified),5%,-17%,u,-16%
COc1cccc2cc(-c3cc(=O)oc4ccc(OC(=O)N(C)C)cc34)oc12,-5%,-10%,-3%,11µM*
COc1ccc(CN2CCN(Cc3ccc4cc(F)ccc4n3)CC2CCO)c(C)c1C (stereo unspecified),0%,u,u,u
Cc1cccc(NC(=O)c2c(O)c3ccccc3n(C)c2=O)c1,94%,125%,-11%,u
COC(=O)C1=C(c2ccc(OC)c(OC)c2)C[C@@H]2CC[C@H]1N2C(=O)NCCOc1ccccc1,-6%,-16%,u,-14%
COc1ccc(NC(=S)N2CCC(N(C)CC3CCCO3)CC2)cc1 (stereo unspecified),-2%,-9%,5%,0%
Cc1nnc(SCC(=O)N(C)CC(=O)Nc2ccc(F)cc2)n1Cc1ccccc1,1%,9.3µM*,-30%,-3%
CSCCC(NC(=O)c1ccc([N+](=O)[O-])cc1Cl)C(=O)OC(C)C(=O)NCc1ccco1 (stereo unspecified),-12%,3%,53%,0%
O=S(=O)(c1ccc(Oc2ccc(Br)cc2F)nc1)N1CCCCC1,10%,14%,u,25µM*
N#CCC(=O)Nc1ccc(C(=O)OCC(=O)NCc2ccc3c(c2)OCO3)cc1,-1%,8.3µM*,u,7%
CCCCOc1cccc(C(=O)Nc2ccccc2N2CCCC2)c1,u,u,u,13µM*
COc1ccccc1Nc1nn2c(=O)c3ccc(C(=O)N4CCCC(C)C4)cc3nc2s1 (stereo unspecified),-2%,8.3µM*,6%,u
SMILES,AMA1 RON2 block,Pf growth 48h,Pf growth 96h,HCV inhibitor
CCN(CC(=O)NCc1cccs1)CC(=O)Nc1cccc(S(N)(=O)=O)c1,23%,0%,-28%,11%
Cc1ccsc1C(=O)N1CCCC(N(C)Cc2ccccc2)C1 (stereo unspecified),-7%,26%,-67%,-9%
COc1ccc(CNC(=O)CC(C)CC2=NS(=O)(=O)c3ccccc3N2)cc1 (stereo unspecified),0%,-3%,4%,-5%
NC(=O)C1=C[C@@H](c2ccc(C(F)(F)F)cc2)C[C@@H](OCCCCO)O1,4%,11%,13%,44%
Cn1nc(C(C)(C)C)c([N+](=O)[O-])c1C(=O)NC1CCCCC1,6%,-2%,12%,-9%
COc1ccc(-n2c(COc3cccc4ccccc34)nnc2SCC(=O)NCc2ccco2)cc1,-15%,2.9µM*,-23%,u
NCCc1c(Cc2ccccc2)[nH]c2ccccc12,-17%,x,x,-19%
Cc1ccc(OCCNC(=O)CNC(=O)c2ccc(C)cc2)cc1,0%,21%,50%,10%
O=C(Nc1ccc(Cl)cc1)c1ccc(Br)cc1F,14%,125%,138%,-25%
Fc1cccc(Nc2nc3ccccc3n3nnnc23)c1,56%,x,6.6µM*,16%
Oc1ccc2c(ccc3[nH]cnc32)c1,14%,u,62%,-10%
O=Cc1cccn1Cc1ccccc1[N+](=O)[O-],8%,-2%,9.3µM*,6%
COC(=O)c1ccc(OCCOc2ccccc2)cc1,21%,x,69%,2%
CC(C)N(C(=O)[C@H]1CC(CC(=O)NCCCN(C)C)C(=O)N2CCc3c([nH]c4ccccc34)[C@]12C)C(C)C (stereo partly specified),17%,x,x,-13%
CCn1c(SCC(=O)Nc2cc(C(C)(C)C)nn2-c2ccccc2)nnc1-c1cccs1,30%,-13%,u,16µM*
CCCCCOP(=O)(c1ccccc1)c1ccccc1,16%,12µM*,9.3µM*,-12%
Cc1cnc(C(=O)OC(C(=O)c2c[nH]c3ccccc23)c2ccccc2)cn1 (stereo unspecified),14%,13%,32%,u
NC(=O)c1ccc(/C=N/O)nc1,107%,3%,-25%,6%
COc1cc(CN2CC(=O)N(c3cc(Cl)ccc3C)C2=S)cc(OC)c1OC,-4%,2.6µM*,-17%,-23%
COc1ccc(C2CC(c3ccccc3)n3nc(NC(=O)c4cccs4)nc3N2)cc1 (stereo unspecified),39%,u,-15%[5.75 µM],u
COc1cccc(C(=O)C2CCCN(Cc3ccccn3)C2)c1 (stereo unspecified),81%,u,19%,-4%
Cc1ccc(-n2cccn2)c(CN2CCCC(CNC(=O)c3ccc(F)cc3)C2)c1 (stereo unspecified),7%,-28%,0%,u
Cn1c2c(c(=O)n(C)c1=O)C(C(F)(F)F)(C(F)(F)F)N=C(CCC1CCCCC1)N2,-1%,u,12µM*,u
Cc1occc1C(=O)NC1CCCN(Cc2ccc(Cl)cc2)C1 (stereo unspecified),2%,-7%,29%,u
O=C(NCc1ccccc1)c1ccc(S(=O)(=O)N2CCCC2)cc1,3%,x,u,x
CC(O)CNc1nc2c(c(=O)n(C)c(=O)n2C)n1CCc1ccccc1 (stereo unspecified),-1%,11%,13%,28µM*
CC(C)c1nnc(NC(=O)CCC(=O)NCC2CCCO2)s1 (stereo unspecified),-8%,3%,2.1µM*,-2%
COc1cccc(N2CCN(c3ncnc4c3[nH]c3ccccc34)CC2C)c1 (stereo unspecified),x,8.3µM*,u,10µM*
COc1ccc(CNC(=O)CCCC2=NS(=O)(=O)c3ccccc3N2)cc1,0%,13%,10µM*,11%
Cc1cccc(N2CCN(S(=O)(=O)c3cccc4nonc34)CC2)c1C,u,-13%,2.9µM*,1%
